Bioassay records (PubChem)
Mm-Cpn inhibitor: inhibitors of Methanococcus maripaludis chaperonin TRiC (MmCpn); AID 504842; 330,000 compounds, 0.031% hits; Potency, µM (highest dose often 76.9 µM), actives largely listed as inhibitors; purified Mm-Cpn ATPase, ADP Transcreener TR-FRET; active = well fitted inhibition curve with a large enough effect; inconclusive = small, poorly fitted or top-dose-only effect; also: nearly all actives have a fitted effect of over 80% in size
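Reaction buffer contained 30 mM Tris pH 7.4, 100 mM KCl, 5 mM MgCl2 and 1 mM DTT. Mm-CPN (25 nM final) hydrolysed 10 uM ATP over 30 min at 37°C; ADP was read by HTRF.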
D3 antag: antagonists of human D3 dopamine receptor | D3R cells, DiscoveRx beta-arrestin luminescence, antagonist mode; stronger effect = lower value | max response, negative = inhibition, % | P35462 | 360,000 compounds, 2.5% hits; in the data active = max response below about -50%; inconclusive = no clear call, values can overlap the other calls
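Cells plated overnight at 1500 cells/well, then exposed to library compounds with dopamine controls for 90 minutes at 37 degrees C. DiscoveRx reagent added for 30–60 minutes at room temperature; luminescence read, quantitative HTS format.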
PTAP TSG101 blk: blocks PTAP/TSG101 interaction to inhibit HIV-1 budding. Q99816. Fluorescence polarization, FITC-PTAP peptide / Tsg101 binding. Potency, µM (series often up to 115 µM), actives largely listed as inhibitors. 340,000 tested, under 10 active; active = well fitted inhibition curve with a large enough effect in the main read-out, with a control signal flat, not every such curve was filed as active; inconclusive = small, poorly fitted or top-dose-only effect, or effect the other way, or a change in a side signal; inactive = no such curve, though single readings can be large or run the other way
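FP read-out: FITC-PTAP peptide, 50 nM final, binding Tsg101 binding domain, 10 uM final; 20 min, r.t.; 10 mM HEPES pH 7.5, 0.15 M NaCl, 0.01% Tween 20, 3 mM EDTA, 0.1 mM TCEP.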
Rango release inh: inhibitors of RanGTP-induced Rango-importin beta complex dissociation; 340,000 compounds, 0.071% hits; O95149+P62826; Potency, µM (series often up to 46.1 µM); Biochemical FRET Rango-importin beta, RanGTP-induced dissociation; also: nearly all actives have a fitted effect of over 45% in size
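Two FRET readings bracket the reaction: one 5 min after compound meets Rango–importin beta, another 45 min after RanGTP-RCC1 (0.6 uM Ran, 0.2 uM RCC1, 2 mM GTP) is added. Only the second defines inhibition.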
D3 ag: agonists of human D3 dopamine receptor. D3R DiscoveRx beta-arrestin cells, luminescence, 90 min. max activation, %. 410,000 compounds, 0.58% hits; in the data active = max activation above about 30%
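Agonist-mode cell screen: cells plated at 1500/well and incubated overnight at 37 °C, then exposed to library compounds for 90 min at 37 °C. Detection reagent was added for 30–60 min at room temperature, and luminescence was read.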
Rango complex inh: inhibitors of Rango-importin beta complex formation. Potency, µM (doses to about 92.2 µM). Rango CFP/YFP FRET sensor + importin beta, 45 min. AID 540263. 340,000 compounds, 0.031% hits. Q14974; also: nearly all actives have a fitted effect of over 15% in size
Target sequence (Q14974 whole entry, looked up): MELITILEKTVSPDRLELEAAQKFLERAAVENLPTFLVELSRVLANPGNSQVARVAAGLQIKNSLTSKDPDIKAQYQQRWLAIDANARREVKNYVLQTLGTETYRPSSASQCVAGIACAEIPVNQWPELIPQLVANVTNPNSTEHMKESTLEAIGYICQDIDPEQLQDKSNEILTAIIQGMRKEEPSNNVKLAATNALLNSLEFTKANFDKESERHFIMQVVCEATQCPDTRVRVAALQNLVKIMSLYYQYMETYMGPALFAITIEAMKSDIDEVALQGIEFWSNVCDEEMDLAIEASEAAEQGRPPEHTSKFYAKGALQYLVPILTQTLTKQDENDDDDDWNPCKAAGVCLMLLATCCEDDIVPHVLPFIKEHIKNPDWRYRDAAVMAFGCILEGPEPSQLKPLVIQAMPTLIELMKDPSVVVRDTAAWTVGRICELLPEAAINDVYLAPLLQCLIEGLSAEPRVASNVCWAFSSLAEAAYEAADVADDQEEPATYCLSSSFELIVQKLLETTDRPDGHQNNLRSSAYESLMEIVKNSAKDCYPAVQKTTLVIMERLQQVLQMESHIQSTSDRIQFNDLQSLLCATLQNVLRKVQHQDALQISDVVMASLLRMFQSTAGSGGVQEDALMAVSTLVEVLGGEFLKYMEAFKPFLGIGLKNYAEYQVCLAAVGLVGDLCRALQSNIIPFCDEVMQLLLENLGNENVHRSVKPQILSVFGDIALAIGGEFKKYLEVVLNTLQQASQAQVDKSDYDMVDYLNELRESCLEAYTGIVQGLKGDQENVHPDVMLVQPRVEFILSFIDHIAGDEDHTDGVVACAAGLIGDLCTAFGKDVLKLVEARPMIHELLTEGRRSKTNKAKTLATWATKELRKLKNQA
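FRET biosensor (snurportin 1 IBB flanked by EYFP and cerulean), 50 nM, with compound 5 min, then 0.125 microM importin beta in PBS, 1 mM DTT, 0.02% Tween-20, 0.1% BSA. CFP/YFP ratio read after 45 min at room temperature; pre-read flags interference.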
Large screens that a line does not name were inactive; ! = not confirmed by another sample. A selection: hits, their analogues and other compounds. The true share with any hit is near 2.9%. Unless noted, calls follow the shape of the full dose curve.

Cc1ccc(-c2csc(C(C)(O)c3ccc(F)c(F)c3)n2)cc1C (stereo unspecified)	D3 antag -69 (no result: Mm-Cpn inhibitor, PTAP TSG101 blk, Rango release inh, Rango complex inh)
O=C(COc1ccc(F)cc1)N1CCC(Cc2ccccc2)CC1	none
CCN(CC)C(=O)Oc1ccc(Cl)c2cccnc12	none
Cc1cc(Cl)n2c(nc3ccccc32)c1C#N	D3 antag -73, Rango release inh inconclusive, Rango complex inh inconclusive
COc1ccc(C(=O)Oc2c(CN3CCOCC3)cc(Cl)c3cccnc23)cc1OC	none (no result: Mm-Cpn inhibitor)
O=C(O)CC(NS(=O)(=O)c1ccc(Br)s1)c1ccccc1 (stereo unspecified)	none (no result: Mm-Cpn inhibitor, D3 antag, PTAP TSG101 blk, Rango release inh, Rango complex inh)
COc1cc(C=C2C(=O)C=CC2=O)ccc1O	D3 antag -136 (no result: Mm-Cpn inhibitor, PTAP TSG101 blk, Rango release inh, Rango complex inh)
Cc1ccc(SC(=O)c2c(C)noc2-c2cc(C)on2)cc1	D3 antag -92
Nc1c(C(=O)c2ccc(Cl)cc2)sc2c1c(=O)[nH]c(=O)n2-c1ccccc1	none
Cc1cc(OC(=O)c2ccccc2Cl)cc(=O)n1C	D3 ag 35.4
COc1ccc(C(CC(=O)NCc2ccccc2)N2Cc3ccccc3C2=O)cc1 (stereo unspecified)	none (no result: Mm-Cpn inhibitor, D3 antag, PTAP TSG101 blk, Rango release inh, Rango complex inh)
Cc1ccc(NC(=S)N(CCCN2CCC(C)CC2)Cc2ccco2)cc1C	D3 antag -52
O=c1cc(-c2cccc(F)c2)oc2ccccc12	none (no result: Mm-Cpn inhibitor)
Cc1ccc(NC(=O)Cn2nnc(-c3ccccc3)n2)c(C)c1	none (no result: Mm-Cpn inhibitor, D3 antag, PTAP TSG101 blk, Rango release inh, Rango complex inh)
CS(=O)(=O)c1nc(S(=O)(=O)c2ccc(Cl)cc2)c(N2CCN(CCO)CC2)s1	Rango release inh inconclusive
CCC(C)c1nc2c(c(N3CCC3=O)c1-c1ccccc1)CCCC2 (stereo unspecified)	D3 ag 62 (no result: Mm-Cpn inhibitor)
CC(=O)C1CCC2C3CC(C)=C4CC(O)CCC4(C)C3CCC12C (stereo unspecified)	D3 ag 65 (no result: Mm-Cpn inhibitor)
O=C(CCn1c(=O)oc2ccc(Cl)cc21)NCCCN1CCOCC1	none
COc1ccnc(CSC(N)=Nc2ccccc2OC)c1	D3 antag -75, Rango complex inh inconclusive
Cc1ccc(NC(=O)c2cc3c(=O)n(Cc4ccco4)ccc3nc2C)cc1C	D3 ag 65 (no result: Mm-Cpn inhibitor, D3 antag, PTAP TSG101 blk, Rango release inh, Rango complex inh)
O=C(Nc1ccccc1)C1Cc2c(-c3ccco3)ccnc2O1 (stereo unspecified)	none (no result: Mm-Cpn inhibitor, PTAP TSG101 blk, Rango release inh, Rango complex inh)
O=C(NCc1ccccc1Cl)c1cc2c(s1)-c1ccccc1SC2	none (no result: Mm-Cpn inhibitor, D3 antag, PTAP TSG101 blk, Rango release inh, Rango complex inh)
C[C@H](NC(=O)c1ccccc1Cl)C(=O)OCC(=O)NNC(=O)c1cccs1	D3 antag -55
Cc1nc2ccn(Cc3ccco3)c(=O)c2cc1C(=O)Nc1ccc(F)cc1	none (no result: Mm-Cpn inhibitor, D3 antag, PTAP TSG101 blk, Rango release inh, Rango complex inh)
Cc1cccc(-c2noc(-c3ccc(NCC4CCCO4)c([N+](=O)[O-])c3)n2)c1 (stereo unspecified)	none (no result: Mm-Cpn inhibitor, D3 antag, PTAP TSG101 blk, Rango release inh, Rango complex inh)
CCc1cc(=O)[nH]c(SCC(=O)N2CCC(Cc3ccccc3)CC2)n1	D3 antag -58.6
CCOC(=O)Cn1nc(Cc2ccccc2)c2ccccc2c1=O	none
Cc1[nH]n(-c2ccccc2)c(=O)c1C=Nc1ccc2[nH]c(=O)[nH]c2c1	none
CC(CCc1ccc(O)cc1)NCc1ccc(Br)cc1 (stereo unspecified)	D3 ag 80
Oc1cc(O)c(CN2CCOCC2)cc1CN1CCOCC1	none (no result: Mm-Cpn inhibitor)
COC(=O)C1=CN(c2cccc(C)c2)C=C(C(=O)OC)C1c1cc(OC)c(O)c([N+](=O)[O-])c1	D3 antag -84
CC1CC(C)CN(S(=O)(=O)c2ccc(C(=O)Nc3nnc(-c4cccs4)o3)cc2)C1 (stereo unspecified)	none
Cc1ncc(C23CC4CC(CC(C4)C2)C3)[nH]1	D3 antag -55.3
CSCCC(NC(=O)c1ccc(Cl)cc1Cl)C(=O)NCc1ccncc1 (stereo unspecified)	Rango release inh inconclusive
COc1ccc(NC(=S)N(CCCN2CCCCC2)Cc2cccs2)cc1	D3 antag -87
O=C(CSc1c2c(nc3ccccc13)CCCC2)NCc1ccco1	none
Oc1cccc(-c2nc3c4c(ncn3n2)-c2ccccc2CC42CCCC2)c1	D3 ag 83 (no result: PTAP TSG101 blk)
CN(Cc1ccccc1O)CC1CCCN(CCc2ccc(Cl)cc2)C1 (stereo unspecified)	D3 antag -54.6
Cc1cc(NC(=O)CSc2nc3cc(Cl)ccc3o2)no1	none
COc1ccc(-c2ccc(C)cc2)cc1[C@H]1[C@H]2C=CC[C@@H](C)[C@@H]2C(=O)N1Cc1ccccc1	Rango complex inh inconclusive
CSc1cccc(NC(=S)N(CCC(C)C)C2CCN(C(C)=O)CC2)c1	none
Cc1ccc(NC(=S)N(CCCN2CCN(C)CC2)Cc2cccs2)cc1	none
Cc1nnc(NC(=O)c2ccc(S(=O)(=O)N3CCCCCC3)cc2)o1	D3 antag -72
COc1ccc(OC)c(NC(=O)c2c(NCc3cccs3)sc3c2CCCCC3)c1	none (no result: Mm-Cpn inhibitor, D3 antag, PTAP TSG101 blk, Rango release inh, Rango complex inh)
N=C1SC(c2ccccc2)C(=O)N1c1ncc(Cc2ccccc2)s1 (stereo unspecified)	D3 antag -56
Cc1cc(Br)ccc1OCCOCCN1CCCC1	D3 antag -73.1
CN(C)c1ccc(N=Nc2nccs2)cc1	D3 antag -82 (no result: Mm-Cpn inhibitor, PTAP TSG101 blk, Rango release inh, Rango complex inh)
COc1ccc(/C=C2\CCCC(C(=O)C(F)(F)F)=C2O)cc1OC	none (no result: D3 antag, PTAP TSG101 blk, Rango release inh, D3 ag, Rango complex inh)
O=C1c2ccccc2NC(c2cccc(F)c2)N1Cc1ccccc1 (stereo unspecified)	none
CCn1c(CN2CCC(C)CC2)nc2cc(S(=O)(=O)N3CCCCC3)ccc21	D3 antag -83 (no result: Mm-Cpn inhibitor, PTAP TSG101 blk, Rango release inh, Rango complex inh)
COc1ccc(CCC(C)NC2C3CC4CC(C3)CC2C4)cc1 (stereo unspecified)	D3 antag -97
COc1ccc(CNC(=O)C(C)OC(=O)c2cccn2C)cc1 (stereo unspecified)	none
Cc1c(CCCl)c(Cl)n2c(nc3ccccc32)c1C#N	D3 antag -103, Rango release inh inconclusive, Rango complex inh inconclusive (no result: Mm-Cpn inhibitor)
Cc1cc(Br)cn2c(Cc3cccc(Cl)c3)c(-c3ccco3)nc12	D3 antag -63 (no result: Mm-Cpn inhibitor, PTAP TSG101 blk, Rango release inh, Rango complex inh)
O=C(c1ccco1)N1CCN(C(=O)c2cnn(-c3cccc(F)c3)c2C2CCNCC2)CC1	D3 ag 84!
O=C(NCCN1CCN(c2ccccc2)CC1)c1ccc(NC(=O)C2CCCO2)cc1 (stereo unspecified)	D3 ag 69.6
